From PubChem BioAssay
A number with no mark means an inactive call. Calls of active or inactive are those of the source. No stated cut-off is given here; in the data, active means inhibition above about 44%; inactive means the rest.

These compounds were tested against Steroidogenic factor 1 (Homo sapiens) (UniProt Q13285) (assay: SF1 (NR5A1) inverse agonists, counter-screen for LRH-1 inverse agonist project, cell-based, luminescence, high throughput (AID 651614;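 further: cells cotransfected with StAR promoter reporter and SF1 expression vector; 0% = vehicle on cells with receptor and 100% = vehicle on cells lacking receptor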)). Details: cell-based SF1 luciferase reporter, at 3.6 µM, active compounds read high.
Steroidogenic factor 1 (Homo sapiens), sequence (Q13285 whole entry, looked up): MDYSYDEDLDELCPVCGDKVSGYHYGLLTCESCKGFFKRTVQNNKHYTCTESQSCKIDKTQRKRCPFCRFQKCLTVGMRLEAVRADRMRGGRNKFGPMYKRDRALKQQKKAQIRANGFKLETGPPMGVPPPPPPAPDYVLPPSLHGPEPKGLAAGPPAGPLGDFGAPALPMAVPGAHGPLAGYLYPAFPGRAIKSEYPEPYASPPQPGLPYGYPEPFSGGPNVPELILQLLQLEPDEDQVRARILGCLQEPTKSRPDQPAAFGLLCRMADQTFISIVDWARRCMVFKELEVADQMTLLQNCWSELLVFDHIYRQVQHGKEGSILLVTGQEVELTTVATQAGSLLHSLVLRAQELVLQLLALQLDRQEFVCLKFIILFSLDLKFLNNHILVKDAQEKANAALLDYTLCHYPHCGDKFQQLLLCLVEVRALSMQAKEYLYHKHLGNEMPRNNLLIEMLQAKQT

Structure (SMILES) | inhibition
CCCCn1c(NC(=O)c2ccc(Br)o2)c(C(=O)OCC)c2nc3ccccc3nc21 | 45.6% (active)
Cc1nn(Cc2ccccc2)c(C)c1C(=O)OCC(=O)Nc1ccccc1SCC#N | 52.9% (active)
Cc1ccc(-n2nc(C)cc2NC(=O)COc2cc(C)cc3oc(=O)c4c(c23)CCC4)cc1 | 61.2% (active)
OC1(c2ccc(F)cc2)CC2CCC(C1)N2Cc1nnnn1C1CCCC1 (configuration not stated) | 50.3% (active)
CCOC(=O)c1c(C)n(CC(O)CN2CCOCC2)c2cc(Br)c(OC)cc12 (configuration not stated) | 47.9% (active)
CC1=C(O)C(=O)C=C2C1=CC=C1C2(C)CCC2(C)C3CC(C)(C(=O)O)CCC3(C)CCC12C (configuration not stated) | 96.7% (active)
CCN1CCN(c2cc(N3CCCC3)c([N+](=O)[O-])cc2F)CC1 | 46.4% (active)
NC(Cc1ccc(F)cc1)c1csc(Nc2ncccn2)n1 (configuration not stated) | 38.9%
CC[n+]1c(/C=C/C=C/c2ccc(N(C)C)cc2)sc2ccccc21 | 86.4% (active)
CC1=CC2OC3CC4OC(=O)C=CC=CC(=O)OCCC(C)C(O)C(=O)OCC2(CC1)C4(C)C31CO1 (configuration not stated) | 98.2% (active)
CCOC(=O)[C@]12Cc3ccc(C)cc3[C@H]1N(C1CCCCC1)C(=O)c1cc(OC)ccc12 | 75.1% (active)
Cc1cc(S(=O)(=O)NC(C)C)ccc1OCC(=O)N1CCN(Cc2ccc3c(c2)OCO3)CC1 | 40%
